Assay: stimulators of nuclear beta-catenin in C2C12, primary screen, imaging, WNT3A-conditioned medium, mouse C2C12, NPC library (AID 1117326); also: reference of the scale not given here
Conditions: stimulation, at 2 µM, stronger effect = higher value

Point of comparison: CCCC(CCC)C(N)=O, nuclear beta-catenin stimulation -1%. Against it:
- NS(=O)(=O)c1cc(-c2nn[nH]n2)c(NCc2cccs2)cc1Cl — higher, -0.1%
- CCCCNC(=O)NS(=O)(=O)c1ccc(N)cc1 — higher, 0.7%
- COc1ccc(CC2c3cc(OC)c(OC)cc3CCN2CCC(=O)OCCCCCOC(=O)CCN2CCc3cc(OC)c(OC)cc3C2Cc2ccc(OC)c(OC)c2)cc1OC (stereo not drawn) — higher, 0.5%
- CC1(C)OC(=O)Nc2ccc(Br)cc21 — the same, -1%
- COC(=O)C1=C(C)NC(COC(N)=O)=C(C(=O)OC(C)C)C1c1cccc(Cl)c1Cl (stereo not drawn) — higher, 0.7%
- CCO[C@@H]1O[C@H](C(COCc2ccccc2)OCc2ccccc2)[C@H](OCc2ccccc2)[C@H]1O (stereo partly drawn) — lower, -1.2%
- Oc1cn2c(n1)Nc1ccc(Cl)c(Cl)c1C2 — higher, 2.5%
- NC(=Nc1ccccc1)Nc1ccccc1 — higher, 1.4%
- CCOC(=O)OCC/C(SC(=O)OCC)=C(\C)N(C=O)Cc1cnc(C)nc1N — higher, 0.3%
- CC(C)C(=O)Nc1cccc(C(F)(F)F)c1 — higher, 1.2%
- C/C(=C(\CCO)SS/C(CCO)=C(\C)N(C=O)Cc1cnc(C)nc1N)N(C=O)Cc1cnc(C)nc1N — higher, -0.9%
- COc1cc(C(=S)N2CCOCC2)cc(OC)c1OC — higher, 2%
- CC(C)(C)c1cc(C=O)cc(C(C)(C)C)c1O — higher, 4.1%
- O=c1[nH]c(=O)n([C@H]2O[C@H](CO)[C@@H](O)[C@@H]2O)cc1/C=C\Br — higher, -0.6%
- Cc1c(F)cc2c(=O)c(C(=O)O)cn3c2c1CCC3C (stereo not drawn) — higher, 1.5%
- CC(=O)Oc1ccc(C2(c3ccc(OC(C)=O)cc3)Oc3ccccc3NC2=O)cc1 — higher, 9.3%
- COc1ccnc2c1CCCCC2S(=O)c1nc2ccccc2[nH]1 (stereo not drawn) — higher, 3%

Source: PubChem BioAssay
